PubChem BioAssay
A number with no mark means an inactive call. How the calls were made is not given here.

Molecular target: Pantothenate synthetase (Mycobacterium tuberculosis (strain ATCC 25618 / H37Rv)) (UniProt P9WIL5)
Assay: Coupled enzyme confirmation of inhibitors against recombinant Mtb PanC (AID 375);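 further: 0% = full reaction with vehicle and 100% = no enzyme background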
Settings: coupled enzyme assay; at 10 µM, stronger effect = higher value

Pantothenate synthetase (Mycobacterium tuberculosis (strain ATCC 25618 / H37Rv)), sequence (P9WIL5 whole entry, looked up): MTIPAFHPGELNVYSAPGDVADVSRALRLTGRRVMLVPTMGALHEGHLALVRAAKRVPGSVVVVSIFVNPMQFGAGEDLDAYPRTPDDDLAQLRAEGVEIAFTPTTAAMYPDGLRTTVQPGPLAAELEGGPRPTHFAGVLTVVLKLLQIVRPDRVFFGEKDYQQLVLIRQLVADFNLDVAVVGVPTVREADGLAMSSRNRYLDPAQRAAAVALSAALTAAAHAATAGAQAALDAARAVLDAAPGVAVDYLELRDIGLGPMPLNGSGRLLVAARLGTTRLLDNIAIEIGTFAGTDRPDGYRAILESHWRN

Structure (SMILES) | inhibition [%]
O=C(O)CN1C(=O)CNC1=O | 0
COc1ccc(CNS(=O)(=O)c2ccc3oc(C(=O)O)c(C)c3c2)cc1 | 0
COC(=O)c1ccc(NC(=O)CN2CCN(c3ccc(Cl)cc3)CC2)cc1 | 1
O=C(COc1ccc(S(=O)(=O)NC2CCCCC2)cc1)NCc1ccccn1 | 0
CN(CC(=O)N1CCCCC1)S(=O)(=O)c1cccc2cccnc12 | 0
CN(C)S(=O)(=O)c1ccc(C(=O)Nc2ccccc2C(=O)O)cc1 | 8
CN(C(=O)C1CCCO1)c1nnc(-c2ccncc2)s1 (stereo not drawn) | 1
O=C(CSc1nc2ccccc2o1)N1CCN(C(=O)c2ccco2)CC1 | 0
OC1C[N+]2(CCCCC2)C1 | 0
O=C1NC(=O)C(CC(=O)N(c2ccccc2)C2(C(=O)NC3CCCC3)CCCCC2)N1 (stereo not drawn) | 2
CC1CCc2nn(CC(=O)NCCN3CCOCC3)cc2C1 (stereo not drawn) | 0
CCN(CC)S(=O)(=O)c1ccc(F)c(C(=O)NCCC(C)C)c1 | 2
COC(=O)c1ccccc1NC(=O)CSc1nnc(-c2ccncc2)o1 | 0
CCn1c(SCC(=O)Nc2nc(C)cs2)nnc1-c1ccco1 | 0
CC(C)Cn1c(=O)c(C(=O)NCc2ccccn2)c(O)c2ccccc21 | 0
CCCCSc1nc(CCC)cc(=O)[nH]1 | 0
COc1cccc2cc(C(=O)n3ccc(C)n3)c(=O)oc12 | 1
COc1ccc(-c2nnc(SCC(=O)c3cc(C)n(Cc4cccs4)c3C)o2)cc1 | 0
